Compound activity from PubChem BioAssay.
KDM5B inhibitor = KDM5B demethylase inhibition | Q9UGL1 | KDM5B demethylase, FDH-coupled NADH fluorescence (FDH is formaldehyde dehydrogenase) | Potency, µM (titrated, usually from 57.7 µM), usual class: inhibitors | 220,000 compounds, 2.6% hits | AID 1347165; active means well fitted inhibition curve with a large enough effect; further: 0% is about no effect; nearly all actives have a fitted effect of over 70% in size
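Coupled FDH/NAD⁺ fluorescence readout. KDM5BΔAP 200 nM final; compound titration, 10 min RT preincubation; substrate mix 12.5 µM H3K4me3, 25 µM 2-OG, 50 µM Fe(II), 100 µM ascorbate, 0.25 mM NAD⁺, 0.25 U/mL FDH; ΔRFU over 30 min.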
* hit, by the source's call; i = inactive. The sample as a whole holds a higher share of hits than the screen did. Potency means the concentration at half of the fitted maximal effect.

SMILES | KDM5B inhibitor
O=C(O)C1CC(=O)N(c2ccc(S(=O)(=O)Nc3ccc(F)c(F)c3)cc2)C1 (configuration not stated) | i
Cn1ccc2c(C(=O)NCc3cccnc3)nc(-c3ccccc3)cc21 | 32µM*
S=C(NCc1ccccc1)NC1CCCC1 | i
COc1ccc(Nc2ncc(-c3ccccc3OC)c3c2OCC3)cc1 | 35µM*
O=C(O)c1ccccc1NS(=O)(=O)c1cc([N+](=O)[O-])ccc1N/N=C/c1ccsc1 | i
CC(C)c1ccc(CN2CCCC3(CCN(S(C)(=O)=O)C3)C2=O)cc1 (configuration not stated) | i
O=C(NCCc1ccccc1)N1CCC(c2noc(-c3ccccc3)n2)C1 (configuration not stated) | i
COCCOc1ccnc(-c2noc([C@@H]3CCCN3Cc3ccc(S(C)(=O)=O)cc3)n2)c1 | i
CNC(=O)[C@@H]1CN(C(=O)c2ccc3cc[nH]c3c2)C[C@H]1C1CCN(C)CC1 | 20µM*
Cc1ccc(NC(=O)N2Cc3[nH]cnc3C[C@H]2c2nc(-c3ccc4ccccc4c3)no2)cc1 | 22µM*
Cc1ccc(NC(=O)Cn2ccn3nc(-c4ccc(F)cc4)c(CO)c3c2=O)cc1 | 22µM*
O=C(c1ccsc1)N1CCCn2cc(-c3ccccc3F)nc21 | i
COc1ccc(CN2CC[C@H](c3nnc(-c4ccccc4)o3)C2)cc1 | i
CCCCc1ncc(CN2CCCC(c3cccc(C(=O)O)c3)C2)[nH]1 (configuration not stated) | i
CC(=O)C1=C(C)CC2C3CC=C4CC(O)CCC4(C)C3CCC12C (configuration not stated) | i
O=C(NC1CC1)c1nc(-c2cccc(C(F)(F)F)c2)c2cnccn12 | i
CN1CCN(c2ccc3ncc(Nc4ccc5c(c4)OCCO5)n3n2)CC1 | i
O=C(c1cc(C2CC2)nc2onc(C3CCNC3)c12)N1CCC(F)CC1 (configuration not stated) | i
O=C(O)c1ccc(F)c(Cl)c1 | i
O=C(NCCOc1ccccc1)c1cnc2n1CCN(Cc1ccccc1O)CC2 | i
COc1ccccc1-c1nc(C(=O)NCc2cccnc2)n2ccccc12 | 89µM*
COc1ccc(-c2cnc3[nH]cc(CC(=O)NCCN(C)C)c3c2)cc1 | 40µM*
COc1ccc2c(c1)/C(=N/OC(=O)c1cc(SC)ccc1Cl)CCC2 | i
CC1CCc2nc3ccccc3c(C(=O)Nc3ccc(F)c(F)c3)c2C1 (configuration not stated) | i
CCOc1ccc2c(n1)CCN(C(=O)Cc1ccc(OC)cc1)C2 | i
SMILES | KDM5B inhibitor
O=C(CN1C(=O)c2ccccc2C1=O)Nc1cnc2ccccc2c1 | i
COc1cccc(CCNC(=O)c2c(C)noc2-c2ccc(OC(F)(F)F)cc2)c1 | i
C/C(=N/NC(=S)NC(C)C)c1ccc(Cl)cc1Cl | i
O=C(c1ccc(F)c(F)c1)N(Cc1ccco1)C1CC1 | i
O=C(NC1CCCC1)c1ccc2ccccc2c1 | i
Cc1cc(C)c(CNC(=O)c2nc(-c3ccc(CN(C)C)cc3)cc3c2ccn3C(C)C)c(=O)[nH]1 | 28µM*
CN(C)C[C@@H]1CN(S(C)(=O)=O)C[C@H]1NC(=O)c1nccn1C | i
O=C1CC2(CCN(C(=O)c3cnn4ccccc34)CC2)CN1Cc1ccccc1 | 20µM*
CC(C)c1noc(-c2cccn3c(CNC(=O)c4c(F)cccc4Cl)nnc23)n1 | 16µM*
Cc1ccc(C(=O)COC(=O)C2CC(=O)N(c3ccccc3)C2)cc1 (configuration not stated) | i
CCCc1ccc(S(=O)(=O)N2CCCC(Cn3c(C)nc4cccnc43)C2)cc1 (configuration not stated) | i
Cc1noc(C)c1S(=O)(=O)N1CCCC(Cn2c(C3CC3)nc3cccnc32)C1 (configuration not stated) | i
Cc1cc(C)c(NC(=O)CN(C)C(=O)c2cc3cc(C)ccc3nc2C)c(C)c1 | i
COc1cccc2c(C)nc(Nc3nc(-c4ccccc4)cc(=O)[nH]3)nc12 | i
COCCNC(=O)[C@@H]1C[C@H](Oc2ccccc2)CN1S(=O)(=O)Cc1ccccc1 | i
CC1CCC(NC(=O)c2cc3n(n2)CC(c2ccc(Cl)cc2)OC3)CC1 (configuration not stated) | i
Cc1cccc(-c2noc(CCC(=O)N3CCc4c(nc(C)[nH]c4=O)C3)n2)c1 | i
O=C1CCC2(CNC(=O)C3CCOCC3)CCCC=C2N1 (configuration not stated) | i
CC(C)CNC(=O)C1CCc2ncc(-c3ccsc3)n2C1 (configuration not stated) | i
O=C(Nc1ccc(Br)cc1)N1CCc2ccccc2C1 | i
CC1(C(=O)NCc2cc(F)ccc2F)CCCCC(=O)N1 (configuration not stated) | i
COc1ccc(-c2cc(C(=O)NC3CC3)c3c(C)nn(-c4ccccc4)c3n2)cc1 | 79µM*
CC1CCN(C(=O)c2ccc(-c3ccc(N4CCSCC4)nc3)cc2)CC1 | 28µM*
Cc1ccc(-c2nnc3ccc(N(C)c4cccc(C)c4)nn23)nc1 | i
Cc1ccc(-c2cnc(CCC(=O)NC(C)C3CC3)o2)cc1C (configuration not stated) | i
SMILES | KDM5B inhibitor
CN(C)CCCNc1nc(-c2ccncc2)nc2ccccc12 | i
O=C(Nc1ccc2c(c1)OCO2)C1CCN(C(=O)c2n[nH]c(=O)c3ccccc23)CC1 | i
Cc1cccc(C(=O)N(Cc2ccco2)c2ccccn2)c1 | i
CC(C)OCCCNC(=O)CC1CC2CCC1C2 (configuration not stated) | i
COc1ccc(C(=O)NCc2nnc3c(-c4nc(C(C)C)no4)cccn23)cc1F | 32µM*
COc1cc(NC(=O)Cn2c(N3CCc4ccccc4C3)nc(C)cc2=O)cc(OC)c1OC | i
O=C(Nc1ccccc1F)N1CC2CCC(C1)N2Cc1ccc(Cl)cc1 | i
Cc1ccc(S(=O)(=O)Oc2c(C)occc2=O)cc1 | i
COc1ccc2[nH]c3c(c2c1)CCNC31CCN(C(=O)c2nccc3ccccc23)CC1 | i
c1ccc(-c2cnc(Nc3ccc4c(c3)OCCO4)c3c2CCO3)cc1 | 40µM*
O=C(NC1CCCCCC1)C1CC(c2cccc(F)c2)=NO1 (configuration not stated) | i
CONC(=O)C(Sc1ccccc1)c1ccccc1 (configuration not stated) | i
COc1ccc(C(=O)Nc2nc3c(s2)C[C@@H]2[C@](C)(CO)[C@H](O)CC[C@@]2(C)[C@@H]3CC(=O)NCCNC(C)=O)cc1 | i
O=C(NCc1cccs1)C1CCCN(c2nc3ncccc3o2)C1 (configuration not stated) | i
CCCCc1ccc(OC(=O)c2ccc(O)cc2)cc1 | i
O=C(Nc1ccc2c(c1)nc1n2CCOC1)C1CCCCC1 | i
COCCNc1ccc(-c2noc([C@@H]3CCCN3Cc3ccncc3)n2)cn1 | 28µM*
COc1cccc(CN2Cc3nc(-c4cncnc4)ccc3OCC2=O)c1 | i
COCCNC(=O)CS(=O)(=O)Cc1nc(-c2ccccc2C)oc1C | i
O=C(Nc1cccc2ccccc12)O[C@@H]1CO[C@H]2[C@@H]1OC[C@@H]2NC(=O)C1CCC1 | i
CCNc1ncc(C(=O)NC2CC(c3nnc(CO)n3CC)C2)cn1 (configuration not stated) | 25µM*
Cc1ccc(-c2cc(N3CCCN(C(=O)c4ccccn4)CC3)n[nH]2)cc1C | i
CC(=O)N1CCC(N2CC[C@H](CO)[C@H](N(C)C)C2)CC1 | i
COCC(=O)Nc1ccc(-c2noc([C@@H]3CCCN3Cc3cccnc3)n2)cn1 | i
Cc1ccc(C(=O)NC(=S)NNC(=O)c2ccc(NC(=O)c3ccccc3)cc2)cc1 | i
SMILES | KDM5B inhibitor
COc1ccc(CCc2nc3nccc(-c4cccnc4)n3n2)cc1 | i
COc1cccc(CN2Cc3nc(-c4cnn(Cc5ccccc5)c4)ccc3OCC2=O)c1 | i
COc1cccc(OCCNC(=O)c2ccc3[nH]c(C)c(C)c3c2)c1 | i
CCNc1ncc(C(=O)N[C@H](c2cccs2)C2CC(O)C2)cn1 (some centres not stated) | 22µM*
Cn1nc(CC(=O)Nc2ccccc2)c2ccccc2c1=O | i
CN(C)C(=S)SCc1cc(C(C)(C)C)c(O)c(C(C)(C)C)c1 | i
